# Source: PubChem BioAssay (NCI)
# Compounds without any hit were thinned out: in the full panel of roughly 79,000, 15% have a hit. A number with no mark means an inactive call. The source made the active and inactive calls. Rule as the data show it: active = growth inhibition above about 70%; inactive = the rest.
# Key:
# [1] = NCI Yeast Anticancer Drug Screen. Data for the rad52 strain (AID 147);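 also: 0% = growth of vehicle-treated control cultures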; settings: S. cerevisiae rad52 mutant growth inhibition, hits give high values
# Outline: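 Compounds are applied to a genetically defined yeast strain lacking normal DNA damage repair, and inhibition of growth is expressed relative to cultures given vehicle only.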
# [2] = NCI Yeast Anticancer Drug Screen. Data for the wt1 strain (AID 149);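 also: 0% = growth of vehicle-treated wt1 cultures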; settings: S. cerevisiae wt1 strain (SPY 50644) growth inhibition, hits give high values
# Outline: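 The wt1 strain was treated with compounds, and growth was compared with vehicle-treated cultures to give inhibition.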
# [3] = NCI Yeast Anticancer Drug Screen. Data for the rad50EPP+ strain (AID 151);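 also: 0% = growth of vehicle-treated control cultures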; settings: S. cerevisiae rad50 mutant strain, hits give high values
# Outline: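 Compounds were applied to the rad50EPP+ yeast strain, which bears a defined DNA repair alteration, and growth inhibition was determined relative to vehicle-treated cultures.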
# [4] = NCI Yeast Anticancer Drug Screen. Data for the rad50 strain (AID 155);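 also: 0% = growth of vehicle-only cultures of the same strain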; settings: S. cerevisiae rad50 strain growth inhibition, hits give high values
# Outline: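 Cells are treated with compound, grown, and their growth is then scored against vehicle-only cultures of the same repair-deficient yeast strain.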
# [5] = NCI Yeast Anticancer Drug Screen. Data for the mec2-1 strain (AID 157); settings: S. cerevisiae mec2-1 strain, hits give high values
# Outline: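 Strain: mec2-1 (DNA repair/cell cycle alteration). Compound exposure, then growth measured; inhibition expressed relative to vehicle.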
# [6] = NCI Yeast Anticancer Drug Screen. Data for the rad14 strain (AID 159);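 also: 0% = growth of vehicle-treated control cultures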; settings: S. cerevisiae rad14 strain growth inhibition, hits give high values
# Outline: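 Readout: yeast growth inhibition, referenced to vehicle-only cultures. Strain bears a defined alteration in DNA damage repair.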
# [7] = NCI Yeast Anticancer Drug Screen. Data for the sgs1 mgt1 strain (AID 161);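 also: 0% = growth of cultures given vehicle only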; settings: S. cerevisiae sgs1 mgt1 strain, hits give high values
# Outline: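 Test agents were incubated with a DNA-repair-mutant yeast strain. Growth was then read and compared against vehicle-treated controls.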
# [8] = NCI Yeast Anticancer Drug Screen. Data for the cln2 rad14 strain (AID 165);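 also: 0% = growth equal to vehicle treated cultures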; settings: S. cerevisiae cln2 rad14 strain, hits give high values
# Outline: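 Compounds are applied to the cln2 rad14 yeast strain, and growth is then compared with that of vehicle-treated cultures to give inhibition.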
# [9] = NCI Yeast Anticancer Drug Screen. Data for the bub3 strain (AID 167); settings: S. cerevisiae bub3 mutant strain, hits give high values
# Outline: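 Part of a panel of yeast mutants defective in DNA damage repair or cell cycle regulation. Each strain is grown with compound, and inhibition is calculated relative to solvent-treated cultures.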
# [10] = NCI Yeast Anticancer Drug Screen. Data for the wt2 strain (AID 169);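 also: 0% = growth of vehicle-treated yeast cultures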; settings: S. cerevisiae wt2 strain growth inhibition, hits give high values
# Outline: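 This strain belongs to a panel of yeast strains with defined genetic alterations in DNA damage repair or cell cycle control. Compounds are applied, and growth inhibition is measured against vehicle-treated cultures.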
# [11] = NCI Yeast Anticancer Drug Screen. Data for the mlh1 strain (AID 171);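 also: 0% = growth of vehicle-treated control cultures of the same strain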; settings: S. cerevisiae mlh1 strain growth inhibition, hits give high values
# Outline: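 Growth of the mutant yeast strain after compound exposure, expressed as inhibition relative to vehicle-only controls.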
# [12] = NCI Yeast Anticancer Drug Screen. Data for the sgs1 strain (AID 173);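 also: 0% = growth of vehicle-only control cultures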; settings: S. cerevisiae sgs1 mutant, hits give high values
# Outline: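 Growth of a yeast strain bearing a defined genetic alteration is measured after compound treatment. Inhibition is expressed relative to vehicle-only controls.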
# [13] = NCI Yeast Anticancer Drug Screen. Data for the mlh1 rad18 strain (AID 175); settings: S. cerevisiae mlh1 rad18 strain growth inhibition, hits give high values
# Outline: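 Read-out is yeast growth inhibition, calculated against vehicle-only controls. The compound was applied to a strain engineered with DNA damage repair alterations.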
# [14] = NCI Yeast Anticancer Drug Screen. Data for the rad18 strain (AID 177); settings: S. cerevisiae rad18 mutant growth inhibition, hits give high values
# Outline: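 Growth of the mutant yeast strain after compound exposure, normalised to vehicle-only cultures.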
# [15] = at 5.0 µM (retest, dose inferred, filed as 0.5)
# [16] = at 50.0 µM (retest, dose inferred, filed as 5.0)
structure (smiles),measurement,setting,value
CC1C(C#N)(C#N)C(C#N)=C(N)C1(Cl)[N+](=O)[O-] (stereo not drawn),growth inhibition,[1]; at 1.2 µM,3%
same,growth inhibition,[1]; at 3.7 µM,33%
same,growth inhibition,[1]; at 11.0 µM,35%
same,growth inhibition,[1]; at 33.0 µM,56%
same,growth inhibition,[1]; at 100.0 µM,85% (active)
same,growth inhibition,[2]; at 1.2 µM,10%
same,growth inhibition,[2]; at 3.7 µM,9%
same,growth inhibition,[2]; at 11.0 µM,8%
same,growth inhibition,[2]; at 33.0 µM,22%
same,growth inhibition,[2]; at 100.0 µM,55%
same,growth inhibition,[3]; at 1.2 µM,19%
same,growth inhibition,[3]; at 3.7 µM,37%
same,growth inhibition,[3]; at 11.0 µM,55%
same,growth inhibition,[3]; at 33.0 µM,78% (active)
same,growth inhibition,[3]; at 100.0 µM,85% (active)
same,growth inhibition,[4]; at 1.2 µM,4%
same,growth inhibition,[4]; at 3.7 µM,26%
same,growth inhibition,[4]; [15],24%
same,growth inhibition,[4]; at 11.0 µM,29%
same,growth inhibition,[4]; at 33.0 µM,40%
same,growth inhibition,[4]; [16],78% (active)
same,growth inhibition,[4]; at 50.0 µM,77.5% (active)
same,growth inhibition,[4]; at 100.0 µM,76% (active)
same,growth inhibition,[5]; at 1.2 µM,0%
same,growth inhibition,[5]; at 3.7 µM,30%
same,growth inhibition,[5]; [15],11%
same,growth inhibition,[5]; at 11.0 µM,32%
same,growth inhibition,[5]; at 33.0 µM,41%
same,growth inhibition,[5]; [16],85% (active)
same,growth inhibition,[5]; at 50.0 µM,77.4% (active)
same,growth inhibition,[5]; at 100.0 µM,81% (active)
same,growth inhibition,[6]; at 1.2 µM,1%
same,growth inhibition,[6]; at 3.7 µM,8%
same,growth inhibition,[6]; at 11.0 µM,15%
same,growth inhibition,[6]; at 33.0 µM,28%
same,growth inhibition,[6]; at 100.0 µM,67%
same,growth inhibition,[7]; [15],11%
same,growth inhibition,[7]; [16],78% (active)
same,growth inhibition,[7]; at 50.0 µM,76% (active)
same,growth inhibition,[8]; [15],-5%
same,growth inhibition,[8]; [16],30%
same,growth inhibition,[8]; at 50.0 µM,65.8%
same,growth inhibition,[9]; at 1.2 µM,12%
same,growth inhibition,[9]; at 3.7 µM,12%
same,growth inhibition,[9]; [15],20%
same,growth inhibition,[9]; at 11.0 µM,20%
same,growth inhibition,[9]; at 33.0 µM,49%
same,growth inhibition,[9]; [16],86% (active)
same,growth inhibition,[9]; at 50.0 µM,73.8% (active)
same,growth inhibition,[9]; at 100.0 µM,84% (active)
same,growth inhibition,[10]; at 1.2 µM,-1%
same,growth inhibition,[10]; at 3.7 µM,7%
same,growth inhibition,[10]; at 11.0 µM,22%
same,growth inhibition,[10]; at 33.0 µM,58%
same,growth inhibition,[10]; at 100.0 µM,92% (active)
same,growth inhibition,[11]; at 1.2 µM,11%
same,growth inhibition,[11]; at 3.7 µM,28%
same,growth inhibition,[11]; at 11.0 µM,45%
same,growth inhibition,[11]; at 33.0 µM,68%
same,growth inhibition,[11]; at 100.0 µM,89% (active)
same,growth inhibition,[12]; at 1.2 µM,28%
same,growth inhibition,[12]; at 3.7 µM,20%
same,growth inhibition,[12]; at 11.0 µM,37%
same,growth inhibition,[12]; at 33.0 µM,61%
same,growth inhibition,[12]; at 100.0 µM,90% (active)
same,growth inhibition,[13]; [15],19%
same,growth inhibition,[13]; [16],94% (active)
same,growth inhibition,[13]; at 50.0 µM,48%
same,growth inhibition,[14]; at 1.2 µM,14%
same,growth inhibition,[14]; at 3.7 µM,17%
same,growth inhibition,[14]; at 11.0 µM,34%
same,growth inhibition,[14]; at 33.0 µM,61%
same,growth inhibition,[14]; at 100.0 µM,87% (active)
